In PubChem BioAssay (Tox21):
Results filed as inconclusive are left out. Activity calls are given as the source filed them. Unless noted, the call rests on the fitted dose curve.

Columns and labels:
[1] = Nuclear factor erythroid 2-related factor 2/antioxidant responsive element (Nrf2/ARE) small molecule agonists: qHTS cell viability counter screen in human keratinocytes (AID 1919968; active means well fitted curve in the direction sought with a large enough effect in the repeat runs; an effect the other way counts as inactive or inconclusive; further: nearly all actives have a fitted effect of over 55% in size; further: potency means the concentration at half of the fitted maximal effect); conditions: KeratinoSens HaCaT ARE cells viability, CellTiter-Fluor, 24 h; series mostly up to 92.4 µM
Outline: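 Seed 1,500 KeratinoSens cells per well, then incubate 5 h at 37 C/5% CO2. Add compounds in DMSO and incubate 23 h. Add CellTiter-Fluor, wait 1 h and read fluorescence.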

[2] = molecular target: Gonadotropin-releasing hormone receptor (Homo sapiens) (UniProt P30968); test: Human gonadotropin-releasing hormone receptor (GnRHR) small molecule agonists, calcium flux assay in GnRHR-HEK293 cells (AID 1920063); conditions: calcium flux fluorescence, agonist mode; series mostly up to 57.6 µM; further: nearly all actives have a fitted effect of over 35% in size
Outline: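 Cells: HEK293 stably expressing human GnRHR. Steps: overnight (18 h) culture, 1 h calcium dye loading at 37 C, compound addition, kinetic fluorescence read at 480/540 nm. Each compound tested at 15 concentrations in triplicate.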

[3] = molecular target: KiSS-1 receptor (Homo sapiens) (UniProt Q969F8); test: Human kisspeptin (KISS1R) small molecule agonists, calcium flux assay in KISS1R-HEK293 cells (AID 1920064; active means well fitted curve in the direction sought with a large enough effect in the repeat runs; an effect the other way counts as inactive or inconclusive); conditions: KISS1R-HEK293, calcium flux fluorescence, agonist; series mostly up to 76.8 µM
Outline: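 Cells plated and incubated 18 h; dye added, 1 h at 37 C; compounds in DMSO pinned in; signal read at 480/540 nm every second for 3 min. Each compound tested at 15 concentrations in triplicate.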

[4] = G protein-coupled receptor (GPCR) small molecule agonists, calcium flux assay: HEK293 wild type cell line counter screen (AID 1920065); conditions: HEK293 WT calcium flux, fluorescence, agonist mode; series mostly up to 57.6 µM
Outline: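 Counter-screen of the Tox21 10K library for non-specific calcium release: dye-loaded cells received compounds in DMSO and were monitored by kinetic fluorescence (480/540 nm, 3 min). Fifteen concentrations, run in triplicate.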

[5] = p53 small molecule agonists, cell-based qHTS assay with human liver microsomes (AID 1963577); conditions: HCT-116 p53RE-bla with human liver microsomes, ratio, 16 h; series mostly up to 66 µM;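 further: p53 response element beta-lactamase reporter cells with liver microsomes plus NADPH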
Outline: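 HLM-supplemented p53RE-bla reporter assay: 16 h compound exposure at 37 C, microsomes and NADPH each 0.5 mg/mL final, read by fluorescence intensity.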

[6] = p53 small molecule agonists, cell-based qHTS assay with rat liver microsomes (AID 1963578); conditions: HCT-116 p53RE-bla, beta-lactamase ratio, 16 h; series mostly up to 66 µM
Outline: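 Quantitative HTS of the Tox21 10K library: p53RE-bla cells, rat liver microsomes plus NADPH at 0.5 mg/mL final each, 16 h at 37 C, beta-lactamase fluorescence detection.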

[7] = p53 small molecule agonists, cell-based qHTS assay with human liver microsomes: qHTS cell viability counter screen (AID 1963579); conditions: p53RE-bla HCT-116 viability, ATP luminescence, 16 h, HLM; series mostly up to 66 µM; further: nearly all actives have a fitted effect of over 45% in size; further: potency means the concentration at half of the fitted maximal effect
Outline: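 Viability of p53RE-bla cells is measured as CellTiter-Glo luminescence following a 16 h, 37 C incubation with compound, liver microsomes from human donors and NADPH.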

[8] = p53 small molecule agonists, cell-based qHTS assay with rat liver microsomes: qHTS cell viability counter screen (AID 1963580); conditions: p53RE-bla HCT-116 + rat microsomes, ATP viability, 16 h; series mostly up to 66 µM; further: nearly all actives have a fitted effect of over 45% in size
Outline: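 Intracellular ATP, by CellTiter-Glo luminescence, defines viability. HCT-116 p53RE-bla cells, 4,000 per well, were compound-treated in the presence of rat liver microsomes and NADPH for 16 h at 37 C.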

[9] = p53 small molecule agonists, cell-based qHTS assay: qHTS cell viability counter screen (AID 1963581); conditions: p53RE-bla HCT-116 viability, ATP luminescence, 16 h; series mostly up to 66 µM; further: nearly all actives have a fitted effect of over 45% in size
Outline: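 Cells: HCT-116 with p53 response element-driven beta-lactamase. Treatment: 16 h, 37 C, compounds in DMSO. Read: CellTiter-Glo luminescence after 30 min RT.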

[10] = p53 small molecule agonists, cell-based qHTS assay (AID 1963582; active means well fitted activation curve with a large enough effect in the signal ratio in the repeat runs, not every such curve was filed as active; the % refers to the signal ratio); conditions: HCT-116 p53RE-bla reporter, beta-lactamase FRET ratio, 16 h; series mostly up to 66 µM
Outline: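 Quantitative HTS in p53RE-bla cells: after a 5 h settling period, compounds delivered in DMSO were left on cells for 16 h at 37 C, and reporter induction was measured as fluorescence following 2 h substrate loading.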

[11] = molecular target: 5-hydroxytryptamine receptor 2A (Homo sapiens) (UniProt P28223); test: 5-hydroxytryptamine receptor 2A (HTR2A) small molecule antagonists, cell-based qHTS assay (AID 1963586); conditions: HTR2A-CHO cells, DOI-induced calcium flux, fluorescence; series mostly up to 61.5 µM; further: nearly all actives have a fitted effect of over 45% in size; further: potency means the concentration at half of the fitted maximal effect
Outline: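 Antagonist-mode intracellular calcium assay: DOI (4 nM) added after 5 min compound pre-incubation at room temperature to dye-loaded HTR2A-CHO cells. Fluorescence followed for 3 min, sampled every second.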

[12] = molecular target: 5-hydroxytryptamine receptor 2A (Homo sapiens) (UniProt P28223); test: 5-hydroxytryptamine receptor 2A (HTR2A) small molecule agonists, cell-based qHTS assay (AID 1963587); conditions: HTR2A-CHO cells, calcium flux fluorescence, agonist mode; series mostly up to 76.8 µM; further: nearly all actives have a fitted effect of over 30% in size
Outline: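 Kinetic calcium-flux fluorescence (2 min, 1 sec intervals) after compound addition in agonist mode. HTR2A-CHO cells were cultured 18 h, then dye-loaded 1 h at 37 C.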

[13] = molecular target: Muscarinic acetylcholine receptor M1 (Homo sapiens) (UniProt P11229); test: Cholinergic receptor muscarinic 1 (CHRM1) small molecule antagonists, cell-based qHTS assay (AID 1963588); conditions: CHRM1-CHO antagonist mode, calcium flux fluorescence; series mostly up to 61.5 µM; further: nearly all actives have a fitted effect of over 40% in size; further: potency means the concentration at half of the fitted maximal effect
Outline: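 CHRM1-CHO calcium-flux assay, antagonist mode. Cells were seeded 18 h, dye-loaded 1 h at 37 C and given compound for 5 min at RT, then acetylcholine was added at 50nM. FDSS fluorescence was read 3 min; 15 concentrations, three runs.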

[14] = molecular target: Muscarinic acetylcholine receptor M1 (Homo sapiens) (UniProt P11229); test: Cholinergic receptor muscarinic 1 (CHRM1) small molecule agonists, cell-based qHTS assay (AID 1963589); conditions: CHRM1-CHO cells, agonist mode, calcium flux fluorescence; series mostly up to 76.8 µM; further: nearly all actives have a fitted effect of over 35% in size
Outline: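 Agonist-mode qHTS in CHO cells stably carrying human muscarinic M1. Intracellular calcium is tracked by fluorescence every second after compound transfer; each compound runs at 15 concentrations in three independent runs.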

[15] = cAMP Responsive Elements (CRE) small molecule agonists, cell-based qHTS assay (AID 1963590); conditions: CRE-bla HEK293T, beta-lactamase FRET ratio, 3 h; series mostly up to 92.4 µM
Outline: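 Agonist mode qHTS in CRE-bla HEK 293T cells: compounds dosed from DMSO for 3 h at 37 C/5% CO2, followed by LiveBLAzer B/G FRET substrate for 2 h at room temperature.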

[16] = cAMP Responsive Elements (CRE) small molecule antagonists, cell-based qHTS assay (AID 1963591; active means well fitted inhibition curve with a large enough effect in the signal ratio in the repeat runs, not every such curve was filed as active; the % refers to the signal ratio); conditions: CRE-bla HEK293T, beta-lactamase FRET ratio; series mostly up to 92.4 µM
Outline: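 Antagonist mode: test compounds are co-incubated with the adenylyl cyclase activator NKH477 (0.25 uM final) on CRE-bla HEK293T cells for 3 h at 37 °C, followed by LiveBLAzer substrate loading.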

[17] = molecular target: Beta-2 adrenergic receptor (Homo sapiens) (UniProt P07550); test: Adrenergic beta2 receptor (ADRB2) small molecule antagonists, cell-based qHTS assay (AID 1963592); conditions: CHO-ADRB2 cells, isoproterenol-stimulated cAMP HTRF ratio, 0.5 h; series mostly up to 92.4 µM; further: nearly all actives have a fitted effect of over 50% in size
Outline: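 Cells (CHO, stable ADRB2 overexpression) incubated 18-20hr at 37C; compounds added from DMSO; agonist mix (1nM isoproterenol, 100uM IBMX, 25uM Ro-20-1724) added; 0.5hr RT; d2-cAMP and anti-cAMP-cryptate added; 1hr RT; 665/615 nm read.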

[18] = molecular target: D(2) dopamine receptor (Homo sapiens) (UniProt P14416); test: Dopamine D2 receptor (DRD2) small molecule agonists, cell-based qHTS assay (AID 1963594); conditions: HEK293-DRD2 cAMP HTRF, agonist mode, 30 min; series mostly up to 92.4 µM; further: nearly all actives have a fitted effect of over 35% in size
Outline: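 cAMP accumulation in DRD2-HEK293 cells measured by HTRF after 1 h detection; compounds added 10 min before NKH477 (200nM […]) forskolin-analogue stimulation, 30 min at room temperature, with Ro20-1724 present at 0.1 mM final.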

[19] = molecular target: D(2) dopamine receptor (Homo sapiens) (UniProt P14416); test: Dopamine D2 receptor (DRD2) small molecule antagonists, cell-based qHTS assay (AID 1963595; active means well fitted inhibition curve with a large enough effect in the signal ratio in the repeat runs, with a control signal flat; the % refers to the signal ratio; further: potency means the concentration at half of the fitted maximal effect); conditions: HEK293-DRD2 cAMP HTRF antagonist mode; series mostly up to 92.4 µM
Outline: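 HEK293 cells stably expressing DRD2 were preincubated with 0.1 mM Ro20-1724, then with compound for 10 min at room temperature. Cells were stimulated with 200 nM NKH477 plus 12 nM quinpirole for 30 min, and cAMP was read by HTRF.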

[20] = Nuclear factor erythroid 2-related factor 2/antioxidant responsive element (Nrf2/ARE) small molecule agonists: luciferase reporter gene qHTS assay in human keratinocytes (AID 1919969); conditions: KeratinoSens HaCaT ARE-luciferase, luminescence, 24 h; series mostly up to 92.4 µM; further: nearly all actives have a fitted effect of over 35% in size; further: potency means the concentration at half of the fitted maximal effect

Measured: Potency

Sequence of Gonadotropin-releasing hormone receptor (Homo sapiens) (P30968 whole entry, looked up): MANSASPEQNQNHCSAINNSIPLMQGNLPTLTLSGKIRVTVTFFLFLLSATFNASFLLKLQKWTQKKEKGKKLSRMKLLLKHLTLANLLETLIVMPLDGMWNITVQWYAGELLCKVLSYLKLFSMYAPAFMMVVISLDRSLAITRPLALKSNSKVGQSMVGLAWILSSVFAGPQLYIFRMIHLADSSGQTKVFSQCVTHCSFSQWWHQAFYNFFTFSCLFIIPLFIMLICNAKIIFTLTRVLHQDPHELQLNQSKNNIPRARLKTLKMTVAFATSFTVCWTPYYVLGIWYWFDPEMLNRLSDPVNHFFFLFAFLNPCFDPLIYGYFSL
Sequence of D(2) dopamine receptor (Homo sapiens) (P14416 whole entry, looked up): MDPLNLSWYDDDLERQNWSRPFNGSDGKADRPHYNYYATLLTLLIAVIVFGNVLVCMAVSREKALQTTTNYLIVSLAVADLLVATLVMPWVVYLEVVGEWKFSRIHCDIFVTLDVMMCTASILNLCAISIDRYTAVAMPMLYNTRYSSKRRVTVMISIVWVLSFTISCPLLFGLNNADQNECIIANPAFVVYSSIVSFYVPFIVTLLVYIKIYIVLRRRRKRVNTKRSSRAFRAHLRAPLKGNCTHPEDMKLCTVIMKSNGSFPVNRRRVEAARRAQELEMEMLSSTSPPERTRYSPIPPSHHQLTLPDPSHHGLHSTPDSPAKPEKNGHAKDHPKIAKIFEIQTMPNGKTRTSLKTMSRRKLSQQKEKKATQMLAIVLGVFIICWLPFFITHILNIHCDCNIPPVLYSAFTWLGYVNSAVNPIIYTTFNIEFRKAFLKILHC
Sequence of KiSS-1 receptor (Homo sapiens) (Q969F8 whole entry, looked up): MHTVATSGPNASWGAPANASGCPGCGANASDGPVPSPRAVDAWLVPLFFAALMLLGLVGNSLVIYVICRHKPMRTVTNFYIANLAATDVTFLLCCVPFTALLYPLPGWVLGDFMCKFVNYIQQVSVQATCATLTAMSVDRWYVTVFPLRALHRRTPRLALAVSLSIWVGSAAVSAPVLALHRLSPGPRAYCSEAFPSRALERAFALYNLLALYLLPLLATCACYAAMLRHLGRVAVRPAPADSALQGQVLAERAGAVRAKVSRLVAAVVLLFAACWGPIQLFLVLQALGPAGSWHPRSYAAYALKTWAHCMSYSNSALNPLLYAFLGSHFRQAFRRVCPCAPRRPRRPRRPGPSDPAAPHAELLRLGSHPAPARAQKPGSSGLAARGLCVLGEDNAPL
Sequence of Beta-2 adrenergic receptor (Homo sapiens) (P07550 whole entry, looked up): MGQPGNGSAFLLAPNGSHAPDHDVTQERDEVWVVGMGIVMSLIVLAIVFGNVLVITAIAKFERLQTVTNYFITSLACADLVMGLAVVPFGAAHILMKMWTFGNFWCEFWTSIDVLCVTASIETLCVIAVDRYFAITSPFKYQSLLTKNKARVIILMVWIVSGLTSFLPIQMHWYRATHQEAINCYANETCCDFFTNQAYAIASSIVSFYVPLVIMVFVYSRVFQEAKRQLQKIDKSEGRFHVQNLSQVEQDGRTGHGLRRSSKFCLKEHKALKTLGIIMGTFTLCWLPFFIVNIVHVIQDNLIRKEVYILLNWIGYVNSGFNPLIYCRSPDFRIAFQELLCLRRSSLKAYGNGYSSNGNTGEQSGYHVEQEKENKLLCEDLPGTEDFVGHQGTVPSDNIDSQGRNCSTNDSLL
Sequence of 5-hydroxytryptamine receptor 2A (Homo sapiens) (P28223 whole entry, looked up): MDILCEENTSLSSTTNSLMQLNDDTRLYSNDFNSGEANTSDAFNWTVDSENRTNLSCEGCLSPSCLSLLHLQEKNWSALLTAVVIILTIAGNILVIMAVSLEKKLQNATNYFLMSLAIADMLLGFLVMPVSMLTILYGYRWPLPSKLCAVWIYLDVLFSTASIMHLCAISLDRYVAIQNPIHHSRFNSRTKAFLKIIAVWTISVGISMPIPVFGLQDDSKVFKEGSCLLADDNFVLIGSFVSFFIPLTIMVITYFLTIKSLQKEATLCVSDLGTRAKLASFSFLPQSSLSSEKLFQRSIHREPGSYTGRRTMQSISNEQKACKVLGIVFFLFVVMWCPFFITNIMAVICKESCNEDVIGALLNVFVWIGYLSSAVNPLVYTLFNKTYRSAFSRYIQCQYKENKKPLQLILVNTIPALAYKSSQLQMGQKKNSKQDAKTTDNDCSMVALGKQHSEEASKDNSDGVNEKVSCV
Sequence of Muscarinic acetylcholine receptor M1 (Homo sapiens) (P11229 whole entry, looked up): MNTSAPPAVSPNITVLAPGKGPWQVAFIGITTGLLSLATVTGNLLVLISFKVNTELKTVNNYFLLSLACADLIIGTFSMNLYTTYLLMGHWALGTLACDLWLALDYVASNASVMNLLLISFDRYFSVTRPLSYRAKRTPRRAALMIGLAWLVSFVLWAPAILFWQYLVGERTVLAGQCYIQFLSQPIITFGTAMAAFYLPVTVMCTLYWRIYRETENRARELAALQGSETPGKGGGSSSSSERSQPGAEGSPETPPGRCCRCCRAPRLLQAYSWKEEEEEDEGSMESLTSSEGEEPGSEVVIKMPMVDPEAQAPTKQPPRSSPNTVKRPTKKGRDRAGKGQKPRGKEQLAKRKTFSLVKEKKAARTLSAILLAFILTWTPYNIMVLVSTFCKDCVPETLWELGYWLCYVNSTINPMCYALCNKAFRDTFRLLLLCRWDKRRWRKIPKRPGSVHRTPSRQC

NC(=O)CI
not listed: [20]
inactive: all other assays above

O=C(O)CBr
not listed: [20]
inactive: all other assays above

CNC(=O)O/N=C(\C)SC
not listed: [2] | [5] | [6] | [9] | [13]
inactive: all other assays above

CNC(=O)N(C)c1nc2ccccc2s1
not listed: [2] | [5] | [6] | [10]
inactive: all other assays above

CNC(=O)/C=C(\C)OP(=O)(OC)OC
not listed: [2] | [4] | [5] | [6] | [7] | [10] | [12]
inactive: all other assays above

CC(Cc1ccc(O)cc1)NCC(O)c1cc(O)cc(O)c1 (stereo unspecified)
active: [19] 5.96 µM
inactive: [1] | [20] | [3] | [4] | [13] | [14] | [16]

Clc1ccc(C(OCCN2CCCCC2)c2ccccc2)cc1 (stereo unspecified)
active: [13] 0.46 µM
not listed: [2] | [5] | [6] | [10] | [11] | [15] | [19]
inactive: all other assays above

CC(=O)O[C@H]1CC[C@@]2(C)C(=CC[C@@H]3[C@@H]2CC[C@]2(C)C(=O)CC[C@@H]32)C1
not listed: [2] | [4] | [11] | [15] | [16]
inactive: all other assays above

CC1(C)CON(Cc2ccccc2Cl)C1=O
not listed: [20]
inactive: all other assays above

CCC1(CCC(C)C)C(=O)NC(=O)NC1=O
not listed: [2] | [5] | [6] | [10] | [11] | [12] | [13] | [14]
inactive: all other assays above

BrCCCCCCBr
active: [7] 20.4 µM
not listed: [19] | [20]
inactive: all other assays above

C[C@H](N)C(=O)c1ccccc1
not listed: [2] | [5] | [6] | [10] | [14] | [18]
inactive: all other assays above

CN1C(=O)COc2c(C(=O)NC3CN4CCC3CC4)cc(Cl)cc21 (stereo unspecified)
inactive: [1] | [20] | [3] | [7] | [8] | [9] | [15] | [16] | [17] | [18]

CC1CN1P(=O)(N1CC1C)N1CC1C (stereo unspecified)
not listed: [2] | [5] | [6] | [9] | [10] | [11]
inactive: all other assays above

c1csc(-c2ccc(-c3cccs3)s2)c1
active: [20] 8.63 µM
not listed: [2] | [5] | [6] | [7] | [10] | [15] | [16] | [18]
inactive: all other assays above

Clc1ccccc1-c1ccccc1Cl
active: [1] 55.3 µM | [11] 47.9 µM
not listed: [20]
inactive: all other assays above
